The results in this text go back to PubChem BioAssay (NCI).

Some test systems named below: T-47D breast; BT-549 breast; MDA-MB-435 melanoma; SW-620 colon; MCF7 breast; HCT-116 colon; HCC-2998 colon; KM12 colon.
Test in all cases: NCI-60 one-dose screen, 48 h (100 = growth as untreated, 0 = no growth, -100 = all killed)
Conditions in all cases: 10 µM unless noted

About 83,000 compounds went through this panel and 20% of them were active in at least one assay; those are over-represented in the sample as a whole.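 The endpoint reported here, percent growth, reads 100 for growth as untreated, 0 for no net growth and -100 for all cells dead.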 Values without a mark were called inactive. Active and inactive are the calls of the source. Rule for the calls: active = growth percent below 10; inactive = the rest.

Regarding `Oc1ccc(Nc2ncnc3c2sc2ncccc23)cc1`, the growth is 51% with T-47D breast; 47.3% in the assay with BT-549 breast; 36.5% with MDA-MB-435 melanoma; 44.1% with SW-620 colon; 18.8% with MCF7 breast; 27.5% in the assay on HCT-116 colon. Moreover, the growth in the assay with HCC-2998 colon is 69.4%; with KM12 colon, 50.6%.

`c1ccc2c(c1)cnc1ccccc12`: the growth was 96.8% with T-47D breast; 106% in the assay with BT-549 breast; 102% with MDA-MB-435 melanoma; 98.5% in the assay on SW-620 colon; 94.3% in the assay with MCF7 breast; 100% in the assay on HCT-116 colon. Further, the growth in the assay on HCC-2998 colon is 101%; in the assay with KM12 colon it was 102%.

In the case of `CCCCN(CCCC)CCC(=O)c1ccc(OC)c2ccccc12`, the growth is 41.4% in the assay with T-47D breast; 108% with BT-549 breast; 83.3% with MDA-MB-435 melanoma; 61.5% with SW-620 colon; 15.1% in the assay on MCF7 breast; 72.1% with HCT-116 colon. For the same compound, the growth was 105% in the assay with HCC-2998 colon and 71.1% in the assay with KM12 colon.

Regarding `COc1ccc(C(=O)c2c(N)nc3n2CCCC3)cc1OC`, the growth with T-47D breast is 101%; in the assay with BT-549 breast, 93.9%; in the assay with MDA-MB-435 melanoma, 104%; with SW-620 colon, 101%; in the assay with MCF7 breast, 99%; in the assay with HCT-116 colon it was 91.9%. The results for the growth in the assay on HCC-2998 colon and with KM12 colon were 114% and 101%, respectively.

Regarding `CC1(C)C(N(O)C(=O)Nc2ccc(Cl)cc2)N(c2ccc(Cl)cc2)C(=O)N1CC(=O)N/N=C/C=C/c1ccc([N+](=O)[O-])o1` (configuration not stated), the growth with T-47D breast was 34.3%; in the assay with BT-549 breast, -19.1% (active); in the assay on MDA-MB-435 melanoma it was -15.3% (active); in the assay with SW-620 colon, -15.7% (active); with MCF7 breast, 7.37% (active); with HCT-116 colon it was -98.1% (active). Moreover, the results for the growth in the assay with HCC-2998 colon and with KM12 colon were -90.6% (active) and 23.1%, respectively.

In the case of `CCOC(=O)c1ccccc1SC(C[N+](=O)[O-])c1ccccc1` (configuration not stated), the growth in the assay with T-47D breast is 60.6%; in the assay on BT-549 breast, 88.4%; in the assay with MDA-MB-435 melanoma, -58.1% (active); with SW-620 colon, 55.8%; in the assay on MCF7 breast, 1.05% (active); in the assay with HCT-116 colon, 3.98% (active). Moreover, the results for the growth with HCC-2998 colon and in the assay with KM12 colon were 8.62% (active) and 91.6%, respectively.

Regarding `CCNS(=O)(=O)c1ccc(C)cc1`, the growth was 106% with T-47D breast; 114% in the assay with BT-549 breast; 111% with MDA-MB-435 melanoma; 107% with SW-620 colon; 94.9% in the assay with MCF7 breast; 113% with HCT-116 colon. Further, the growth was 106% in the assay on HCC-2998 colon and 108% in the assay on KM12 colon.

On to `O=C(Cn1nncc1CN1C(=O)CSC1=O)Nc1ccc(F)cc1`, for which the growth in the assay on T-47D breast was 97.8%; in the assay with BT-549 breast, 98.8%; in the assay on MDA-MB-435 melanoma, 100%; in the assay on SW-620 colon, 98.8%; in the assay on MCF7 breast it was 94.6%; in the assay with HCT-116 colon, 101%. The growth in the assay with HCC-2998 colon was 96.2%; in the assay with KM12 colon, 106%.

For `CCCCc1n(Cc2ccc3ccccc3n2)cc[n+]1Cc1ccc2ccccc2n1`, the growth was 6.69% (active) in the assay on T-47D breast; 2.91% (active) in the assay on BT-549 breast; 7.37% (active) with MDA-MB-435 melanoma; 22.1% in the assay on SW-620 colon; 7.29% (active) in the assay with MCF7 breast; 9.88% (active) in the assay with HCT-116 colon. The growth with HCC-2998 colon is 18.5%; in the assay on KM12 colon, 5.78% (active).

Consider `O=C(Nc1ccc(OS(=O)(=O)c2ccc(F)cc2)cc1)C12CC3CC(CC(C3)C1)C2`, for which the growth in the assay on T-47D breast was 31.3%; in the assay with BT-549 breast, 71.9%; with MDA-MB-435 melanoma it was 82.9%; in the assay with SW-620 colon, 39.4%; in the assay on MCF7 breast, 34%; in the assay with HCT-116 colon it was 33.7%. In addition, the growth in the assay on HCC-2998 colon was 40.6%; in the assay on KM12 colon it was 37.3%.

Regarding `CCOc1ccc([C@@H]2[C@@H](Oc3ccccc3)C(=O)N2c2cc(OC)c(OC)c(OC)c2)cc1`, the growth with T-47D breast was 91.8%; with BT-549 breast, -18.2% (active); in the assay on MDA-MB-435 melanoma it was -25% (active); with SW-620 colon, 20.8%; with MCF7 breast, 16.9%; with HCT-116 colon, -3.96% (active). The growth is 16.2% in the assay on HCC-2998 colon and 11.5% in the assay with KM12 colon.

Take `CC(=O)c1cc(C(=O)c2ccc3c(c2)Sc2ccccc2N3)c2c(C)cccn12`: the growth was 58.1% with T-47D breast; 18.2% with BT-549 breast; -26.9% (active) in the assay on MDA-MB-435 melanoma; 28.8% in the assay with SW-620 colon; 24.5% with MCF7 breast; 6.07% (active) in the assay with HCT-116 colon. Besides, the growth in the assay with HCC-2998 colon is 22.8%; with KM12 colon, 11.8%.

Consider `COc1ccc(C2C=C(c3ccc(Cl)cc3)N=C3SC=CN32)cc1` (configuration not stated), for which the growth in the assay with T-47D breast is 104%; in the assay with BT-549 breast it was 90.3%; with MDA-MB-435 melanoma, 107%; with SW-620 colon, 97.7%; with MCF7 breast it was 96.1%; in the assay with HCT-116 colon it was 104%. The growth was 119% in the assay on HCC-2998 colon and 112% with KM12 colon.

As to `CC1CCN(Cc2ccc(NC(=O)c3cc4ccc5cccnc5c4[nH]3)cc2)CC1`, the growth in the assay with T-47D breast was 38.4%; with BT-549 breast it was 42.8%; in the assay on MDA-MB-435 melanoma it was -67.6% (active); in the assay with SW-620 colon, 28.1%; in the assay with MCF7 breast, 27.2%; with HCT-116 colon it was 13.6%. Besides, the growth with HCC-2998 colon is 17.5%; with KM12 colon it was 15.1%.
